Reference: PubChem BioAssay AID488841 (Sanford-Burnham Center for Chemical Genomics, 2010)
Screen size: about 1,400 compounds; about 380 (27%) were called active. The list shows a part of the results. A number with no mark means an inactive call.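 The calls were made as follows: active = mean inhibition above 50% across duplicate retests at 10 µM; inactive = the rest.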

Experiment: yeast NALP1 reporter signal suppression – S. cerevisiae, luminescence, single concentration, NALP1 inhibitor project, confirmation (AID 488841);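 also: plate controls were DMSO in galactose medium for no effect and cells in plain SD medium for full effect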
Conditions: S. cerevisiae NALP1/ASC/Caspase-1 reporter, beta-gal luminescence; at 10 µM; hits give high values

| Compound | inhibition |
| --- | --- |
| C/C(=N\N1CCN(c2ccc(Cl)cc2)CC1)c1ccco1 | 23.6% |
| Fc1ccccc1-c1ccc(/C=N/Nc2nc3ccccc3[nH]2)o1 | 60.4% (active) |
| COc1ccccc1NS(=O)(=O)c1ccc(NC(=O)Cc2cccs2)cc1 | 31.7% |
| O=C(Nc1ccc(Cl)c(Cl)c1)Oc1ccc(NC(=O)c2ccco2)cc1 | 52.8% (active) |
| CCSc1nnc(-c2ccncc2)n1Cc1ccccc1 | 35.8% |
| CN(Cc1ccccc1)C(=O)c1ccc([N+](=O)[O-])o1 | 40.2% |
| CCOC(=O)c1sc(=S)n(-c2ccc(OC)cc2)c1C | 38.4% |
| CCOC(=O)c1cc(-c2ccc(OC)cc2)nc2c1c(C)nn2CCC#N | 49.9% |
| COc1ccc(C(=O)/C=C/Nc2ccc([N+](=O)[O-])cc2C)c(OC)c1 | 4.95% |
| CCSc1nnc(NC(=O)c2ccc(C)o2)s1 | 54.3% (active) |
| CCCCNCCOCCOc1ccc(Cl)cc1Br | 48% |
| CC1CCN(C(=O)/C=C/c2ccc(C(C)(C)C)cc2)CC1 | 54.6% (active) |
| Cc1ccc(NC2(C#N)C(=O)Nc3ccccc32)cc1 (centres undefined) | 30.8% |
| CCOC(=O)c1cnc2ccccc2c1Nc1cc(C(=O)O)ccc1C | 26.6% |
| CCCCCCCCCCCCCCCCn1cc[n+](CC(C)=O)c1 | 76.5% (active) |
| CC1=NN(c2ccc(C)cc2C)C(=O)C1C(c1cccc(O)c1)C1C(=O)N(c2ccc(C)cc2C)N=C1C (centres undefined) | 38% |
| CCOc1ccc(CNC(=O)c2cc3oc4ccccc4c3n2C)cc1 | 7.2% |
| CN1CCC(Oc2ccc(Sc3ccccc3)cc2)CC1 | 40.1% |
| O=C(CC1Sc2ncnn2C1=O)Nc1ccc(Br)cc1 (centres undefined) | 41.1% |
| Clc1ccc(OCCOCCN2CCc3ccccc3C2)c(Cl)c1 | 52.3% (active) |
| O=C(CN1C(=O)C2C3C=CC(C3)C2C1=O)NCCc1ccccc1 (centres undefined) | 24.9% |
| CC(C)CC(=O)N1CCN(S(=O)(=O)c2ccccc2)CC1 | 24.9% |

| Compound | inhibition |
| --- | --- |
| N#CC(C#N)=C1C=CC=CN1/C(=C\c1ccccc1Cl)C(=O)c1ccccc1 | 5.75% |
| O=C(Nc1nc(-c2ccccn2)cs1)c1ccc(Cl)s1 | 24.1% |
| Fc1ccc(NC(=S)N2CCSC2c2cccs2)cc1 (centres undefined) | 17.1% |
| O=C(/C=C/c1ccccc1Cl)c1ccc[nH]1 | 73% (active) |
| CCOC(=O)CSc1nnc(-c2ccccc2)c(=O)[nH]1 | 33.8% |
| Cc1nc2cc(-c3ccc(Cl)cc3)nn2c(C)c1CCC(=O)NC(C)c1ccc2c(c1)OCCO2 (centres undefined) | 21.6% |
| COC(=O)c1ccc(C(=O)OC)c(NC(=O)CN2CCN(c3ccccc3OC)CC2)c1 | 38.4% |
| Cc1ccc(S(=O)(=O)NC2=NCN(CCOC(=O)c3ccc([N+](=O)[O-])cc3)CN2)cc1 | 22.2% |
| OC(CSc1c(Cl)cccc1Cl)CN1CCN(c2ccccc2F)CC1 (centres undefined) | 40.9% |
| Cc1cc(Cl)c(OCCCn2ccnc2)c(Br)c1 | 38.1% |
| N#Cc1ccc(-c2ccc(Cl)cc2)nc1SCC(=O)c1cccc(Cl)c1 | 26.4% |
| CC(C)(C#CCN1CCCCC1)OCCOC(c1ccccc1)c1ccccc1 | 28.1% |
| Cc1cc2ccccn2c1C(C[N+](=O)[O-])c1ccc(N(C)C)cc1 (centres undefined) | 31.1% |
| CCOC(=O)C1CCCCN1Cc1ccc(F)c(Br)c1 (centres undefined) | 31.7% |
| Cn1nc(-c2ccc(Cl)cc2)nc2c(=O)n(C)c(=O)nc1-2 | 97.7% (active) |
| Cc1[nH]n(-c2ccccc2)c(=O)c1C(C[N+](=O)[O-])c1ccc(Cl)cc1 (centres undefined) | 77.5% (active) |
| CCn1cc(C(=O)O)c(=O)c2cc(F)c(N3CCNCC3)cc21 | 27.4% |
| Oc1ccc2ccccc2c1CN1CCN(c2ccccc2)CC1 | 33.5% |
| CCOC(=O)c1ccc(N2CCOCC2)c(NC(=O)COCC(=O)O)c1 | 16.1% |
| CCOc1ccc(NC(=O)/C=C/c2ccccc2)c([N+](=O)[O-])c1 | 31.1% |
| COC(=O)c1ccccc1NC(=O)CN1CCC(n2nnc3cc(F)ccc32)CC1 | 24.9% |
| CCCN(Cc1nc(-c2ccc(Cl)cc2)no1)CC1CCCO1 (centres undefined) | 53.1% (active) |

| Compound | inhibition |
| --- | --- |
| CCOC(=O)C1=NN(C(=O)c2ccc(C)cc2)C(O)(c2ccc(Cl)cc2)C1 (centres undefined) | 45.7% |
| c1ccc(-c2c[nH]c3[n+]2CCCCC3)cc1 | 26.2% |
| COC(=O)C(CCSC)NC(=O)Cn1ncc2c(=O)oc3ccccc3c21 (centres undefined) | 35.1% |
| O=C(CNC(c1ccccc1)c1ccccc1)Nc1c(F)cccc1F | 26.1% |
| Cc1nc(N)sc1N=Nc1ccc(Br)cc1 | 50.6% (active) |
| NNC(=S)NCc1cccnc1 | 24.5% |
| CCOC(=O)c1c(-c2cccs2)csc1NC(=O)C(C)(C)C | 26.2% |
| CCn1c(C)[n+](CC(O)COCC2CC=CCC2)c2ccccc21 (centres undefined) | 40% |
| NC(=O)c1ncc(C(F)(F)F)cc1Oc1ccc(C(F)(F)F)cc1 | 28.9% |
| CCCNC(=O)c1cc2c3ccccc3n(C)c2s1 | 69.2% (active) |
| CCn1c(SCC(=O)Nc2ccc3c(c2)OCO3)nnc1-c1cnccn1 | 36.9% |
| O=C(NC(N1CCOCC1)C(Cl)(Cl)Cl)c1ccc(Br)cc1 (centres undefined) | -17.9% |
| O=C(Nc1cccc(O)c1)c1noc2c1CCc1ccccc1-2 | 75.4% (active) |
| O=C1C2C(C(=O)N1/N=C/c1ccc([N+](=O)[O-])o1)C1C=CC2C12CC2 (centres undefined) | 34.8% |
| Nc1nc2ccc(Oc3ccccc3)cc2s1 | 88.2% (active) |
| CN(C)c1ccc(/C=C/c2ccc3ccccc3[n+]2C)cc1 | 85.5% (active) |
| Cc1cc(C)c(S(=O)(=O)N(CC(=O)O)CC(=O)O)c(C)c1 | 25.9% |
| CCOC(=O)C(=O)NNc1ccc(Cl)cc1 | 40.9% |
| O=C(Nc1ccc(Nc2ccccc2)cc1)C(Cl)Cl | 78.8% (active) |
| O=[N+]([O-])c1ccc(N2CCN(C(=S)Nc3ccccc3)CC2)cc1 | 32% |
